KCNQ2 enhance – potentiators of rat KCNQ2 potassium channel. B-score at 10 µM. O88943. AID 2239. CHO-K1 KCNQ2, FluxOR thallium flux fluorescence; stronger effect = higher value. 310,000 compounds, 0.54% hits;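 active = fluorescence ratio B-score at least 3 SD of library B-scores, with initial fluorescence B-score within 3 of them, cut at about 5.3 in these data; same plate scores as AID 2156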;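 also: B-score of peak minus minimum over baseline fluorescence ratio after K+ and Tl+ stimulus; positive B-score means potentiation of KCNQ2 with more thallium influx and brighter signal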
KCNQ2 block – KCNQ2 (rat) channel inhibition. 310,000 compounds, 1.1% hits. CHO-K1 KCNQ2, FluxOR thallium flux, 20 min; stronger effect = lower value. B-score at 10 µM. AID 2156;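 active = fluorescence ratio B-score at most minus 3 library SDs, with starting brightness B-score within 2 library SDs, cut at about -5.5 in these data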
Kir21 confirm – confirmation of mouse Kir2.1 potassium channel inhibitors | shares compounds with KCNQ2 enhance | Kir2.1-expressing cells, FluxOR thallium flux fluorescence; stronger effect = lower value | Tl flux remaining, % of negative control (stronger effect = lower value), % at 10 µM | 2,300 compounds, 41% hits;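 active = Primary-screen hit whose thallium flux fell at least 3 control SD below untreated wells in both duplicates, with normal baseline fluorescence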;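 also: 0% = blank wells without stimulus and 100% = stimulated no-compound controls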
Target sequence (P35561 whole entry, looked up): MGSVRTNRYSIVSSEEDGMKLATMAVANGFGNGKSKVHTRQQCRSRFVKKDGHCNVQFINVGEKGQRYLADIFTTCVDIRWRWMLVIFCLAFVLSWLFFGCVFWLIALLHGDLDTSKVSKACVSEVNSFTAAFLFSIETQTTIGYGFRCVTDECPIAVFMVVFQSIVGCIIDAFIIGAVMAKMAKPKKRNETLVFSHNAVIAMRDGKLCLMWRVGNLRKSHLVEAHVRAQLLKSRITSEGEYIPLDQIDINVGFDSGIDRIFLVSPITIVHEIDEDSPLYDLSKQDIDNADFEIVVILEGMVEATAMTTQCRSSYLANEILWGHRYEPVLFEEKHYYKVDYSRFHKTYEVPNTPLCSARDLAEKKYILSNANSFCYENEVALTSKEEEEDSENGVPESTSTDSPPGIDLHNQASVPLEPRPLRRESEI
HEK293 Tl flux – alters thallium flux in parental HEK293 cells, Kir2.1 counter-screen; AID 2105; FluxOR thallium flux fluorescence; 0% = unstimulated blank wells; FluxOR signal as % of negative control (100 = no effect), % at 10 µM; 2,300 compounds, 19% hits; shares compounds with KCNQ2 enhance;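 active = dye signal at least 3 control SD above or below untreated wells in both duplicates, raw fluorescence within 3, either direction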;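 also: percent is based on the flux ratio of peak minus minimum fluorescence over baseline F0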
CHO-K1 Tl ctr – alters thallium flux in parental CHO-K1 cells, KCNQ2 counter-screen. shares compounds with KCNQ2 enhance. FluxOR thallium flux fluorescence; zero = vehicle mean+3SD, 100% = vehicle-minus-blank window. activity increase over 3SD of controls, % at 10 µM. 1,200 compounds, 43% hits. AID 2282;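 active = signal rise of at least 3 SD above the untreated control mean, in both duplicate wells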;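 also: counter screen of KCNQ2 potentiator hits so any rise reflects channel-independent effects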
KCNQ1 sel pot – tests whether KCNQ2 potentiators also act on human KCNQ1. activation over 3SD threshold, % at 10 µM. AID 2283. CHO KCNQ1 stable, FluxOR thallium flux fluorescence; beyond 3SD, as % of vehicle-control signal. 1,200 compounds, 28% hits. shares compounds with KCNQ2 enhance;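 active = fluorescence ratio rise of at least 3 SD of vehicle wells above their mean, in both replicate wells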;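 also: 0% = vehicle mean plus 3 SD and 100% = vehicle minus unstimulated blank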
KCNQ2 pot confirm – rat KCNQ2 channel potentiator confirmation; shares compounds with KCNQ2 enhance; CHO-KCNQ2 cells, FluxOR thallium flux fluorescence; potentiation, less the hit threshold, % at 10 µM; 1,200 compounds, 68% hits; AID 2287;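 active = fluorescence ratio rising 3 SD or more over the vehicle control mean in both replicates, plus primary screen hit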;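 also: peak minus minimum thallium fluorescence divided by baseline after K/Tl stimulus; 0% = vehicle mean plus 3 SD and 100% = vehicle minus unstimulated blank difference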
Kir21 spec – selectivity of KCNQ2 potentiators: effect on mouse Kir2.1 | shares compounds with KCNQ2 enhance | HEK293 Kir2.1, FluxOR thallium flux fluorescence | activity over 3SD threshold, % at 10 µM | 1,200 compounds, 2% hits | AID 2345;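 active = fluorescence ratio rise of at least 3 SD above the vehicle-control mean, seen in both replicates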;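 also: 0% = vehicle mean plus 3 SD and 100% = vehicle minus no-stimulus blank window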
KCNQ2 W236L pot – KCNQ2 potentiators acting on retigabine-insensitive rat KCNQ2 W236L mutant; shares compounds with KCNQ2 enhance; CHO KCNQ2-W236L, automated patch clamp current; current increase over 3SD of negative controls (%), stronger effect = higher value, % at 25 µM; 940 compounds, 10% hits; AID 2558;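 active = current increase at least 3 SD of the untreated controls above them in both duplicate recordings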
Starred values were filed as active, the others as inactive. Sampled rows, rich in hits. Any-hit rate of the full collection: about 1.6%.

Results for OC(c1ccc(F)cc1)(c1ccc(F)cc1)[C@@H]1CCCN1 ?
KCNQ2 block: inactive

How did Cc1c2cnn(CC(=O)N3CCC4(CC3)OCCO4)c(=O)c2c(C)n1Cc1cccc(Cl)c1 do in these assays?
KCNQ2 enhance: 0.68; KCNQ2 block: inactive

Results for COc1ccc(Cc2nccc3cc(OC)c(OC)cc23)cc1OC ?
KCNQ2 block: inactive; Kir21 confirm: 43%*; HEK293 Tl flux: inactive

Results for CN1CCC(OC(=O)C2c3ccccc3Oc3ccccc32)CC1 ?
KCNQ2 enhance: 1.1; KCNQ2 block: inactive

Results for CC1=CC2/C=C(\C)CCC(O)C(O)/C=C/C(=O)C23C(=O)NC(CC(C)C)C3C1C (stereo not drawn) ?
KCNQ2 block: inactive; Kir21 confirm: 64%*; HEK293 Tl flux: inactive

Results for CN1CC(C(=O)c2ccccc2)C(c2ccccc2)C1 (stereo not drawn) ?
KCNQ2 enhance: 1.2; KCNQ2 block: inactive

Results for COc1ccc(C(=O)O/N=C(/C(N)=O)P(=O)(OC(C)C)OC(C)C)cc1 ?
KCNQ2 enhance: 6.4*; KCNQ2 block: inactive; Kir21 confirm: inactive; HEK293 Tl flux: inactive; CHO-K1 Tl ctr: -7; KCNQ1 sel pot: 4.2*; KCNQ2 pot confirm: 27*; Kir21 spec: -51; KCNQ2 W236L pot: inactive

Results for O=C(c1ccc2c(c1)N(Cc1ccc(F)cc1)CCS2)N1CCC2(CC1)OCCO2 ?
KCNQ2 block: inactive

Results for COc1ccc2ccccc2c1CNCCc1ccccc1 ?
KCNQ2 block: inactive; Kir21 confirm: 38%*; HEK293 Tl flux: inactive

How did COc1ccc(C(O)P(=O)(OC(C)C)OC(C)C)cc1 (stereo not drawn) do in these assays?
KCNQ2 enhance: 0.08; KCNQ2 block: inactive

What do the screens show for `O=C(COc1ccc(Cl)cc1)N(c1ccc(Cl)cc1)C1CN2CCC1CC2` (stereo not drawn)?
KCNQ2 enhance: 0.98; KCNQ2 block: inactive

Results for CCOc1cccc(C2NCc3ccccc3-n3cccc32)c1O (stereo not drawn) ?
KCNQ2 enhance: -6.8; KCNQ2 block: -6.8*

Results for CNCC(O)c1cccc(OC(=O)c2ccccc2C)c1 (stereo not drawn) ?
KCNQ2 enhance: 0.15; KCNQ2 block: inactive

Results for CCc1ccc(CNCCc2c[nH]c3ccccc23)cc1 ?
KCNQ2 block: inactive; Kir21 confirm: 18%*; HEK293 Tl flux: inactive

What do the screens show for `O=C(COC(=O)c1cccc(O)c1)Nc1ccc(Cl)cc1C(=O)c1ccccc1`?
KCNQ2 block: inactive

What do the screens show for `COC(=O)C1=CCCN(C)C1`?
KCNQ2 enhance: 1.1; KCNQ2 block: inactive

What do the screens show for `CC(=NCc1ccc2c(c1)OCO2)c1c(O)n(-c2ccccc2)c(=O)[nH]c1=O`?
KCNQ2 block: inactive

How did O=C(COc1ccc(Cl)cc1)N1CCN(C2CCCC2)CC1 do in these assays?
KCNQ2 enhance: 1.1; KCNQ2 block: inactive

Results for O=c1[nH]sc2cc(F)ccc12 ?
KCNQ2 enhance: 6.9*; KCNQ2 block: inactive; CHO-K1 Tl ctr: -7; KCNQ1 sel pot: -16; KCNQ2 pot confirm: 0.2*; Kir21 spec: -56; KCNQ2 W236L pot: 56%*

How did O=C1NC(=O)N(CCNc2ncc(C(F)(F)F)cc2Cl)C(=O)C1Cc1ccc(Cl)cc1 (stereo not drawn) do in these assays?
KCNQ2 enhance: 1.8; KCNQ2 block: inactive

How did FC(F)(F)Oc1ccc(NC2=NCCCS2)cc1 do in these assays?
KCNQ2 enhance: 0.36; KCNQ2 block: inactive

High-throughput results from PubChem.
